Assay outcomes from PubChem.
IMPase Li cell: qHTS Assay for Identifying the Cell-Membrane Permeable IMPase Inhibitors: Potentiation with Lithium; Potency, µM (titrated, usually from 59.4 µM), for the others: at the highest dose activity, negative = IMPase inhibition, most hits filed as inhibitors; CHO-M1 cells, IP1 TR-FRET (IP-One), carbachol + lithium; 0.35% of 210,000 active; AID 1457, 2008; active = well fitted curve in the direction sought with a large enough effect; inconclusive = small, poorly fitted or top-dose-only effect, or another doubt; inactive = no such curve, though single readings can be large; an effect the other way counts as inactive or inconclusive;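 note: IP1 builds up when IMPase is blocked and the TR-FRET signal falls; plate controls were basal vehicle for no effect and high inhibitor control for full effect; nearly all actives have a fitted effect of over 50% in size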
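Steps: plate 2000 CHO-M1 cells per well and culture 16–30 h; add compound and lithium; incubate 30 min, 37C; add d2-IP1 tracer and Eu cryptate anti-IP1 antibody in lysis buffer; read after 10 min at room temperature.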
ALDH1A1 block: qHTS Assay for Inhibitors of Aldehyde Dehydrogenase 1 (ALDH1A1) | Aldehyde dehydrogenase 1A1 (Homo sapiens), P00352 | Purified ALDH1A1, NADH fluorescence, propionaldehyde substrate | Potency, µM (doses to about 75.3 µM), without a hit: at the highest dose activity, negative = inhibition, hits mostly inhibitors | 7.3% of 220,000 active | AID 1030, 2008;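 note: plate controls were no enzyme wells and a reference inhibitor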
Target sequence (P00352 whole entry, looked up): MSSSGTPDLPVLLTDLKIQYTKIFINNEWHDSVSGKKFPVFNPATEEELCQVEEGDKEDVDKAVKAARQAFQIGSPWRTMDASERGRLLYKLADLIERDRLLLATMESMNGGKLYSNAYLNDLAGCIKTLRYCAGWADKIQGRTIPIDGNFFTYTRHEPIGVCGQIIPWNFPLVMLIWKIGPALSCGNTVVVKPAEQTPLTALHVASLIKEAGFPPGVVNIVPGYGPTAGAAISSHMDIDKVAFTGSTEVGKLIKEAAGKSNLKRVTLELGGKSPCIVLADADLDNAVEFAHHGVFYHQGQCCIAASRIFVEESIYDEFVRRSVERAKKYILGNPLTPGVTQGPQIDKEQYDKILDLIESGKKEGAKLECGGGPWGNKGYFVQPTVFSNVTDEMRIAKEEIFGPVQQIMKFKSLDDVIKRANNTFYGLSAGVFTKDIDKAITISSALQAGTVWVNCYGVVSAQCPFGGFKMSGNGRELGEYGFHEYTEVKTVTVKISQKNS
KinaseGlo FLuc: Counterscreen for Luciferase (Kinase-Glo TM) Inhibition; Kinase-Glo luciferase, ATP luminescence, 8 min; Potency, µM (top dose mostly 38.3 µM), without a hit: at the highest dose activity change, negative = inhibition, hits mostly inhibitors; 0.28% of 200,000 active; AID 1379, 2008; active = well fitted curve in the direction sought with a large enough effect; inconclusive = small, poorly fitted or top-dose-only effect, or another doubt; inactive = no such curve, though single readings can be large; an effect the other way counts as inactive or inconclusive; note: nearly all actives have a fitted effect of over 60% in size
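Substrate mix (final 50 mM imidazole pH 7.2, 50 mM KCl, 7 mM MgCl2, 10 uM ATP, 0.01% Tween 20, 0.05% BSA) plus pin-tool compound, then Kinase-Glo detection mix; 8 min ambient, luminescence read.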
LMNA splice mod: qHTS Assay for Modulators of Lamin A Splicing; 0.01% of 200,000 active; HeLa LMNA splicing GFP/RFP minigene ratio, 48 h; AID 1487, 2009; Potency, µM (series often up to 46.1 µM), without a hit: at the top dose ratio change, negative = inhibition, most hits filed as inhibitors; active = well fitted inhibition curve with a large enough effect in the signal ratio, with a control signal flat, not every such curve was filed as active; inconclusive = small, poorly fitted or top-dose-only effect, or effect the other way, or a change in a side signal; the % refers to the signal ratio
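S3 HeLa stable clones carrying a lamin A-EGFP splicing minigene plus DsRed2 were seeded at 600 cells/well in Opti-MEM with 2% FBS, pin-dosed and incubated 48 h at 37°C. Acumen cytometry (488 nm) gave the GFP/RFP total-intensity ratio.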
HPGD inh: qHTS Assay for Inhibitors of HPGD (15-Hydroxyprostaglandin Dehydrogenase); purified HPGD, NADH fluorescence kinetic, PGE2 substrate; 15-hydroxyprostaglandin dehydrogenase [NAD(+)] (Homo sapiens), P15428; 4.3% of 150,000 active; AID 894, 2007; Potency, µM, without a hit: at the highest dose activity change, negative = inhibition, hits mostly inhibitors
Target sequence (P15428 whole entry, looked up): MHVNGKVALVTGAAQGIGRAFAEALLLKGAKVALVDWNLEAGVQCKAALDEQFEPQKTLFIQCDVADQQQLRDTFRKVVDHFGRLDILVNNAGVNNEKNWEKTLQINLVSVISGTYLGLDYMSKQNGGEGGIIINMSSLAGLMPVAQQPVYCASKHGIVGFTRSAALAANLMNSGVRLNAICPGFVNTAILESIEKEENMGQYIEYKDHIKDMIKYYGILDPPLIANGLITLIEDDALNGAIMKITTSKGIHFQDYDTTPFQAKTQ
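NADH formation kinetics: reaction with 30 uM PGE2 and 1 mM NAD+ (final), 20 nM enzyme, Tris-HCl pH 8 with Tween 20, after 15 min compound preincubation at room temperature. Fluorescence change, last versus first of five reads.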
* = called active by the depositor; [ ] = another dose, or the depositor's remark. Sampled rows, rich in hits. Any-hit rate of the full collection: about 9%. Unless noted, calls come from the whole dose curve; as a rule, active = well fitted inhibition curve with a large enough effect (not every such curve was filed as active); inconclusive = small, poorly fitted or top-dose-only effect, or another doubt; inactive = no such curve, though single readings can be large or run the other way. Unless noted, % is set by controls: 0 for no effect and ±100 for the full control effect; potency is the fitted concentration of half-maximal effect.

CCOC(=O)C1CCN(c2c(NCCCN3CCN(Cc4ccccc4)CC3)c(=O)c2=O)CC1 was read as IMPase Li cell 3.0%[38.3 µM], ALDH1A1 block -4.4%, KinaseGlo FLuc 5.7%, LMNA splice mod -0.5% and HPGD inh 14.1µM*.
O=C(COc1ccccc1F)Nc1ccc2nc(SCc3ccccc3)sc2c1 was read as LMNA splice mod 5.6%[46 µM].
For Cc1ccccc1Nc1nc(N)nc(COC(=O)c2cccc(S(=O)(=O)N(C)C)c2)n1 the results were IMPase Li cell 5.7%, ALDH1A1 block -6.5%, KinaseGlo FLuc 2.3%, LMNA splice mod 5.6% and HPGD inh -8.3%.
COCCCNC(=O)/C(C#N)=C/c1cc(C)[nH]c1C was read as IMPase Li cell -0.5%, ALDH1A1 block inconclusive, KinaseGlo FLuc -1.9% and LMNA splice mod 21.7%[46 µM].
Screening Cc1ccc(NC(=O)C2C(c3ccccc3)C=CC(c3ccccc3)C2C(=O)O)cc1 (stereo not drawn) returned IMPase Li cell 1.4%[38.3 µM], ALDH1A1 block inconclusive, KinaseGlo FLuc -3.6%, LMNA splice mod 0.3% and HPGD inh -7.8%.
For COc1cc(-c2nnc3sc(Cc4ccccc4)nn23)cc(OC)c1OC the results were IMPase Li cell -7.9%[38.3 µM], ALDH1A1 block 22.4µM*, KinaseGlo FLuc -1.2%, LMNA splice mod 7.7% and HPGD inh inconclusive.
Screening CCCN1C(=O)/C(=c2\sc3nc(=O)c(Cc4ccc(C)cc4)nn3c2=O)c2ccccc21 returned IMPase Li cell -4.1%, ALDH1A1 block 6.31µM*, KinaseGlo FLuc 0.9% and LMNA splice mod inconclusive.
CC(C)CC(c1nnnn1C1CCCC1)N1CCC(C(N)=O)CC1 (stereo not drawn) was read as IMPase Li cell 14.9%, ALDH1A1 block 22.4µM* and KinaseGlo FLuc -0.2%.
`Cc1cccc(NC(c2ccc(O)cc2)c2ccc3ccc(C)nc3c2O)n1` (stereo not drawn) gave IMPase Li cell 44.9%[38.3 µM], ALDH1A1 block 7.94µM*, KinaseGlo FLuc -3.0%, LMNA splice mod inconclusive and HPGD inh 17.8µM*.
`CCOC(=O)C1=C(SCC(=O)Nc2ccccc2)NC(=O)C(C#N)C12CCCCC2` (stereo not drawn) gave IMPase Li cell -15.7%[38.3 µM], ALDH1A1 block 12.6µM*, KinaseGlo FLuc -5.5%, LMNA splice mod 14.2% and HPGD inh -4.5%.
For CCn1c(C)cc(/C=C2/NC(=O)N(c3ccccc3)C2=O)c1C the results were IMPase Li cell 1.5%, ALDH1A1 block 12.6µM*, KinaseGlo FLuc 2.0% and LMNA splice mod inconclusive.
`CC(C)NS(=O)(=O)c1ccc(NC(=S)NC(=O)c2ccc(-c3ccccc3)cc2)cc1` gave IMPase Li cell 16.6%[38.3 µM], ALDH1A1 block 11.2µM*, KinaseGlo FLuc -1.3%, LMNA splice mod 16.5% and HPGD inh -16.4%.
Screening CC(=O)CC1=NC(C)(C)Cc2ccccc21 returned IMPase Li cell -6.4%, ALDH1A1 block inconclusive and KinaseGlo FLuc 1.9%.
Screening CC1=NN(c2ccc(S(=O)(=O)O)cc2Cl)C(=O)C1 returned IMPase Li cell 8.0%, ALDH1A1 block 11.2µM*, KinaseGlo FLuc -1.2% and LMNA splice mod 3.3%[46 µM].
`CCn1ccc2cc(S(=O)(=O)N3CCC(C(=O)NCc4ccc(OC)cc4)CC3)ccc21` gave LMNA splice mod -13.3%[46 µM].
For CC(C)c1ccccc1-n1c(-c2cccnc2)n[nH]c1=S the results were IMPase Li cell -2.9%, ALDH1A1 block -0.4% and KinaseGlo FLuc -0.7%.
Screening Cc1cc(S(=O)(=O)Nc2ccccc2C(=O)O)ccc1F returned ALDH1A1 block inconclusive, KinaseGlo FLuc -2.3% and HPGD inh -20.8%.
Screening O=C(NC(=S)Nc1ccc(N2CCCCC2)cc1)c1ccc2c(c1)OCCO2 returned IMPase Li cell 2.7%, ALDH1A1 block 10µM*, KinaseGlo FLuc 2.0%, LMNA splice mod inconclusive and HPGD inh 28.2µM*.
Screening COc1ccc(N2CC(NC(=O)C(=O)c3c(C)[nH]c4ccccc34)CC2=O)cc1 (stereo not drawn) returned LMNA splice mod 16.1%[46 µM].
`COc1cc2c(cc1NC(=O)c1cccnc1)CCCC2` gave IMPase Li cell -14.1%[38.3 µM], ALDH1A1 block 28.2µM*, KinaseGlo FLuc -2.4%, LMNA splice mod 6.4% and HPGD inh -1.5%.
`Cc1ccc(S(=O)(=O)Nc2ccccc2C(=O)O)c(C)c1` gave ALDH1A1 block inconclusive, KinaseGlo FLuc -2.9% and HPGD inh inconclusive.
`CCCOc1ccc(C(=O)NC(=S)Nc2nc3ccc(C)cc3s2)cc1` gave IMPase Li cell -3.6%[38.3 µM], ALDH1A1 block 23.8%, KinaseGlo FLuc 2.7%, LMNA splice mod 7.9% and HPGD inh 0.0%.
For COCCNC(C(=O)Nc1ccc(C)cc1[N+](=O)[O-])c1ccccc1 (stereo not drawn) the results were IMPase Li cell -9.0%, ALDH1A1 block 25.1µM* and KinaseGlo FLuc -0.9%.
CC1=C(C#N)C(c2cccnc2)C2=C(N1)c1ccccc1C2=O (stereo not drawn) was read as IMPase Li cell 12.3%, ALDH1A1 block -1.3%, KinaseGlo FLuc -0.4% and LMNA splice mod -2.4%[46 µM].
Screening COc1ccc(CC2(CO)CCN(S(=O)(=O)c3sccc3C)CC2)cc1 returned IMPase Li cell 18.3%, ALDH1A1 block 8.91µM* and KinaseGlo FLuc -1.0%.
Screening CCSC1=NN2CCS(=O)(=O)N=C2S1 returned IMPase Li cell -2.2%, ALDH1A1 block 2.1%, KinaseGlo FLuc -2.0% and LMNA splice mod -15.9%[46 µM].
N#Cc1cccc(NC(=O)CN2NS(=O)(=O)c3ccccc3C2=O)c1 was read as IMPase Li cell 7.2%[38.3 µM], ALDH1A1 block -10.9%, KinaseGlo FLuc -2.0%, LMNA splice mod -0.3% and HPGD inh 15.8µM*.
For O=C1c2ccccc2C(=O)c2c1ccc1c(=O)n(-c3ccccc3)[nH]c21 the results were IMPase Li cell 21.2%, ALDH1A1 block 1.5%, KinaseGlo FLuc -6.5%, LMNA splice mod 10.1% and HPGD inh -4.6%.
For CCSc1nnc([C@H](Cc2ccccc2)NC(=O)OC(C)(C)C)o1 the results were IMPase Li cell 14.5%[38.3 µM], ALDH1A1 block inconclusive, KinaseGlo FLuc -5.6%, LMNA splice mod -3.7% and HPGD inh -4.1%.
Screening CCOc1ccc(C(=O)NC(=S)Nc2ccccc2N2CCOCC2)cc1Br returned IMPase Li cell 15.4%, ALDH1A1 block 3.98µM*, KinaseGlo FLuc -2.0%, LMNA splice mod inconclusive and HPGD inh -13.3%.
For COc1ccc(C(=O)c2no[n+]([O-])c2C(=O)c2ccc(OC)cc2)cc1 the results were IMPase Li cell -1.4%[38.3 µM], ALDH1A1 block 1µM*, KinaseGlo FLuc 3.0%, LMNA splice mod inconclusive and HPGD inh inconclusive.
For CC(=O)Nc1ccc(Cc2nc3c([nH]2)c(=O)n(C)c(=O)n3C)cc1 the results were ALDH1A1 block 2.4%.
